Results as given in PubChem BioAssay.
Activity calls are given as the source filed them.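 Rule for the calls, unless noted: active = fluorescence slope higher than the sample average by over 3 SD (cut at about -0.22 in these data, passing the limit was not always enough); inactive = the rest.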

Columns and labels:
[1] = inhibitors of E-selectin induction by TNFa, primary screen, imaging, HUVEC, immunofluorescence, MLSMR starter and 10KST1 sets (AID 487;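 active = visually confirmed hit in the image check and inhibition above 20%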;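 for inhibition: signal is fraction of cell area covered by stained E-selectin grains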;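 for nuclei count: 100% = median nuclei count of all wells on the same plate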); conditions: HUVEC TNFalpha-induced E-selectin immunofluorescence imaging, at 2 µM; inhibition: stronger effect = higher value; nuclei count: measured here: cell number, toxicity
[2] = DUSP6 inhibitors restoring Erk phosphorylation by chemical complementation, primary imaging in DUSP6-transfected HeLa (AID 609;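 active = compounds giving at least 50% inhibition in the cell-based MKP-3 phosphatase rescue imaging test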;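 for inhibition: phospho-Erk level distribution per well compared with pooled transfected vehicle control wells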); conditions: HeLa MKP-3 transfected, phospho-Erk imaging KS statistic, at 10 µM, cells stimulated with TPA for 15 min
[3] = biological target: Dual specificity protein phosphatase 6 (Homo sapiens) (UniProt Q16828); experiment: as above; conditions: HeLa MKP-3 transfected, phospho-Erk imaging KS statistic; at 10 µM; stronger effect = higher value; cells stimulated with TPA for 15 min
[4] = biological target: Voltage-gated potassium channel subunit beta-2 (Rattus norvegicus) (UniProt P62483); experiment: KvBeta enzyme negative modulators, primary screen, biochemical, NADPH fluorescence (AID 622); conditions: recombinant KvBeta, 4-cyanobenzaldehyde reduction, at 10 µM, stronger effect = higher value;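 note: slope of raw intensity against log time taken from 70 to 1610 s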
[5] = biological target: Voltage-gated potassium channel subunit beta-2 (Rattus norvegicus) (UniProt P62483); experiment: KvBeta positive modulators, primary screen, biochemical, NADPH fluorescence (AID 623;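 active = NADPH fluorescence slope more negative than the mean of all samples by about 3 SD, 99.7% confidence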;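 note: fluorescence intensity change per second fitted from 20 to 320 s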); conditions: Recombinant KvBeta, NADPH fluorescence decrease slope, 10 min; at 10 µM; stronger effect = lower value
[6] = biological target: Muscarinic acetylcholine receptor M4 (Homo sapiens) (UniProt P08173); experiment: compounds altering M4/GIRK thallium flux, either direction, primary screen, M4 allosteric agonist project, cell-based, HEK293 M4/GIRK, BTC-AM (AID 625;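 active = fluorescence slope after compound addition differing from the mean of all tested samples at 99.7% confidence, mostly higher but some lower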;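 note: thallium influx through GIRK channels coupled to M4 in HEK293 cells with BTC-AM dye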); conditions: at 10 µM, actives lie on both sides
[7] = inhibitors of larval lipid processing in zebrafish, primary screen, whole organism, PED6 fluorescence, gall bladder and intestine (AID 686;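 active = a full or partial loss of lipid-probe fluorescence in the fish gall bladder, intestine or both, judged by eye; inactive = no fluorescence loss, or compound toxic to the fish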;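 note: larvae 5 to 7 days old with five fish per well; signal comes from phospholipase A2 cleavage of quenched PED6 carried via bile; overnight exposure to compound and PED6 before scoring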); conditions: Zebrafish larvae PED6 lipid processing, fluorescence scoring; screened at 20 µM (by protocol)
[8] = inhibitors of Chlamydomonas gravitaxis, primary screen, whole organism, Chlamydomonas reinhardtii, WT vs cilia-less mutant, absorbance, 96-well (AID 463189;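 active = inhibition at or above 50% relative to wild type and mutant plate controls; inactive = inhibition below 50%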;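 note: 0% = wild type cc124 cells in DMSO and 100% = ciliumless bld1 mutant cells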); conditions: OD600 absorbance, 2 days, at 10 µM, stronger effect = higher value
[9] = measured here: cell density z-score
[10] = measured here: nuclear c-Myc green intensity z-score
[11] = measured here: nuclear pErk red intensity z-score, stronger effect = higher value

Sequence of Voltage-gated potassium channel subunit beta-2 (Rattus norvegicus) (P62483 whole entry, looked up): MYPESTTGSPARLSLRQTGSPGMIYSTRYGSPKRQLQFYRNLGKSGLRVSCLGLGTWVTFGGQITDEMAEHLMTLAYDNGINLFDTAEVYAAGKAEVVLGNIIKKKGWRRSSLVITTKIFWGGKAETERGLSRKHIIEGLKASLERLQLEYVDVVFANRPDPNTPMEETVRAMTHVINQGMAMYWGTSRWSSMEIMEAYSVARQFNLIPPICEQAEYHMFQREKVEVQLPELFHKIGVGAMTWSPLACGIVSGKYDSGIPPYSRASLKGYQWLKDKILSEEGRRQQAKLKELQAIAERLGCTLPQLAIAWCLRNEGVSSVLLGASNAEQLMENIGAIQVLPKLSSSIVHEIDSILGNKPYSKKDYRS
Sequence of Dual specificity protein phosphatase 6 (Homo sapiens) (Q16828 whole entry, looked up): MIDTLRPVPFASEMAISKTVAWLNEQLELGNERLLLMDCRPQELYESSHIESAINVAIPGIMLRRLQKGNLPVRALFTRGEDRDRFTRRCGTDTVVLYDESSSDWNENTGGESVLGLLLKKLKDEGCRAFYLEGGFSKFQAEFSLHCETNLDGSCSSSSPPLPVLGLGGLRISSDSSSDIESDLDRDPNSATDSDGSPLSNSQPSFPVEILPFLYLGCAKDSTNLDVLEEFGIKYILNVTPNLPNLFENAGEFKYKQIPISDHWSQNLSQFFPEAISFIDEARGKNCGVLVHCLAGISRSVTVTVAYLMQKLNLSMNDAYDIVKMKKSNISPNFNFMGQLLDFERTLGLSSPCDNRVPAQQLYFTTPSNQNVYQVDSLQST
Sequence of Muscarinic acetylcholine receptor M4 (Homo sapiens) (P08173 whole entry, looked up): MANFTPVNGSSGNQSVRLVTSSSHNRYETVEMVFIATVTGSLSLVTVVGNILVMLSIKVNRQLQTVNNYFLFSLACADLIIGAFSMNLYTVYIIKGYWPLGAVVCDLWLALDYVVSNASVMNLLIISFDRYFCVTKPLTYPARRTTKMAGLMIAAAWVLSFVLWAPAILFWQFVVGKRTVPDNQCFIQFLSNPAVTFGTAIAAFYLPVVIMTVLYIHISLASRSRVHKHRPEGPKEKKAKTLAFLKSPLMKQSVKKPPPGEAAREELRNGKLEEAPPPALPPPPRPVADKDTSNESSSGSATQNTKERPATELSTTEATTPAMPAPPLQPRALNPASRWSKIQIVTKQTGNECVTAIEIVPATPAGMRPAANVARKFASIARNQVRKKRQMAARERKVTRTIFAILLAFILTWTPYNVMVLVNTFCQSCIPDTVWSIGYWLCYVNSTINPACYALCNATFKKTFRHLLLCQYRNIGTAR

Structure (SMILES) | inhibition [1] | nuclei count [1] | z-score [2, 9] | z-score [2, 10] | z-score [2, 11] | inhibition [3] | fluorescence slope [4] | NADPH fluorescence slope [5] | fluorescence slope [6] | outcome [7] | inhibition [8]
O=C(Oc1ccccc1)c1c(Cl)cccc1P(=O)(O)O | -22.4% (inactive) | 146% | -1.16 | 0.0504 | -1.03 | -0.159% (inactive) | -0.396 (inactive) | -2.5e-05 (inactive) | 0.00459 (inactive) | inactive | -7.77% (inactive)
O=C(NC1CCCCC1)[C@H](O)[C@@H](O)C(=O)NC1CCCCC1 | -94% (inactive) | 140% | -1.12 | 0.563 | 0.453 | 5.57% (inactive) | -0.381 (inactive) | -4.7e-05 (inactive) | 0.00717 (inactive) | inactive | -2.73% (inactive)
O=P(O)(c1ccccc1)c1ccccc1O | 2% (inactive) | 77.2% | 0.571 | 0.329 | 0.814 | 5.57% (inactive) | -0.452 (inactive) | -1.5e-05 (inactive) | 0.00546 (inactive) | inactive | 28.7% (inactive)
CCCc1nnc(SCc2ccc(OCC)cc2)n1N | -86% (inactive) | 147% | -0.133 | 1.35 | 1.37 | 7.48% (inactive) | -0.421 (inactive) | -1.6e-05 (inactive) | 0.00481 (inactive) | inactive | 28.9% (inactive)
CCC(=O)Oc1oc(-c2ccccc2)nc1C=Nc1ccccc1OC | -41.7% (inactive) | 161% | 0.687 | 0.248 | 1.48 | 9.39% (inactive) | -0.381 (inactive) | -4.4e-05 (inactive) | 0.00681 (inactive) | inactive | 10.5% (inactive)
COc1cc(C(=O)NCC(=O)n2nc(C)cc2C)cc(OC)c1OC | 19% (inactive) | 141% | 1.48 | 0.2 | -2.19 | 20.8% (inactive) | -0.389 (inactive) | 7.5e-06 (inactive) | 0.00583 (inactive) | inactive; toxic | -4.24% (inactive)
COc1ccc(OC)c(N=C(C)C2=C(O)COC2=O)c1 | -20.1% (inactive) | 104% | -1.31 | 0.523 | 0.389 | -0.159% (inactive) | -0.404 (inactive) | 6.7e-06 (inactive) | 0.00554 (inactive) | inactive; toxic | -11.6% (inactive)
Cc1cc(C)n(C(=O)CNC(=O)c2ccc3c(c2)OCCO3)n1 | -96.3% (inactive) | 162% | 1.78 | -0.668 | -1.28 | 18.9% (inactive) | -0.374 (inactive) | -5.5e-05 (inactive) | 0.00504 (inactive) | inactive | 12.4% (inactive)
c1ccc2c(c1)nc(CN1CCOCC1)n1c3ccccc3nc21 | -88% (inactive) | 174% | -0.838 | -0.224 | 1.09 | -3.98% (inactive) | -0.309 (inactive) | -2.8e-05 (inactive) | 0.00659 (inactive) | inactive | -4.79% (inactive)
CCOC(=O)c1ccc(CSc2ncn[nH]2)o1 | -61.8% (inactive) | 156% | 0.633 | -0.893 | -0.304 | 17% (inactive) | -0.407 (inactive) | -3.4e-05 (inactive) | 0.00583 (inactive) | inactive | 10.3% (inactive)
CC(C)CCOc1ccc(Cl)cc1CN1CCOCC1 | -12.9% (inactive) | 146% | -1.08 | -0.136 | -0.739 | -3.98% (inactive) | -0.378 (inactive) | -7.1e-06 (inactive) | 0.00465 (inactive) | inactive; toxic | 106% (active)
COCCN(Cc1ccccc1)P(=O)(O)c1ccccc1OCC(=O)O | -21.2% (inactive) | 151% | 1.19 | -1.67 | 0.944 | 15.1% (inactive) | -0.446 (inactive) | -4.4e-05 (inactive) | 0.00543 (inactive) | inactive | 19.2% (inactive)
O=C(CCN1CCCC1Cc1ccccc1)c1ccc2c(c1)OCCO2 (stereo not drawn) | -106% (inactive) | 162% | -1.44 | -1.2 | 0.369 | 1.75% (inactive) | -0.423 (inactive) | -6.5e-05 (inactive) | 0.00498 (inactive) | inactive | 7.98% (inactive)
CN(CCOC(=O)c1cccc(Br)c1)C(C)(C)C | -47% (inactive) | 134% | -0.456 | 0.868 | 2.16 | 7.48% (inactive) | -0.405 (inactive) | -4e-05 (inactive) | 0.00522 (inactive) | inactive | 30.2% (inactive)
COc1cccc(C(=O)OCCN(C)C(C)(C)C)c1 | -23.7% (inactive) | 128% | 0.369 | 1.71 | -0.0558 | 17% (inactive) | -0.414 (inactive) | -3.4e-05 (inactive) | 0.00557 (inactive) | inactive | 31.9% (inactive)
COc1cccc(N2CCN(c3ncnc4c3[nH]c3ccccc34)CC2C)c1 (stereo not drawn) | 72.8% (inactive) | 102% | -0.905 | -0.691 | 2.95 | -7.93% (inactive) | -0.41 (inactive) | -8e-06 (inactive) | 0.00483 (inactive) | inactive | 57% (active)
COc1cccc(C(=O)NCC(=O)n2nc(C)cc2C)c1 | -70.4% (inactive) | 88.5% | 0.974 | 0.517 | -1.04 | 15.1% (inactive) | -0.462 (inactive) | -4.4e-05 (inactive) | 0.00505 (inactive) | inactive | 36% (inactive)
CCC1=Nc2ccccc2NC2=C1C(=O)CCC2 | -65.4% (inactive) | 87.8% | -1.25 | 0.203 | -0.00909 | 3.66% (inactive) | -0.427 (inactive) | -3.7e-05 (inactive) | 0.00568 (inactive) | inactive | 23.6% (inactive)
COc1ccc(CSc2nnc(C)n2N)cc1Br | -82.3% (inactive) | 182% | 1.41 | -2.02 | 0.078 | 13.2% (inactive) | -0.395 (inactive) | -5.4e-05 (inactive) | 0.00742 (inactive) | inactive | 5.58% (inactive)
CCCOc1ccc(Cl)cc1CN1CCOCC1 | -21.7% (inactive) | 67.6% | 0.154 | -1.58 | -0.239 | 20.8% (inactive) | -0.499 (inactive) | -3e-05 (inactive) | 0.0115 (inactive) | inactive | 32.2% (inactive)
O=c1/c(=C/c2ccccn2)sc2n1CN(c1ccccc1)CN=2 | 15.3% (inactive) | 137% | 0.878 | 0.58 | -0.986 | 34.2% (inactive) | -0.4 (inactive) | -4.8e-05 (inactive) | 0.00773 (inactive) | inactive | 32% (inactive)
Cc1ccc(N2CN=c3s/c(=C\c4cccnc4)c(=O)n3C2)cc1 | -18.9% (inactive) | 87.4% | -0.873 | 0.442 | 0.633 | 1.75% (inactive) | -0.483 (inactive) | -4.2e-05 (inactive) | 0.00552 (inactive) | inactive | 36.5% (inactive)
CN(C)/C=C1\N=C(c2cccs2)OC1=O | -85.3% (inactive) | 178% | -0.766 | -0.714 | 0.335 | 1.75% (inactive) | -0.406 (inactive) | -4e-05 (inactive) | 0.00407 (inactive) | inactive | 26.8% (inactive)
O=C(CCN1CCc2ccccc2CC1)c1ccc2c(c1)OCCO2 | -194% (inactive) | 154% | 1.21 | 0.758 | 0.122 | 9.39% (inactive) | -0.406 (inactive) | -5.2e-05 (inactive) | 0.00461 (inactive) | inactive | 40.1% (inactive)
Cc1cccc(OCC(=O)NCC(=O)n2nc(C)cc2C)c1 | -106% (inactive) | 146% | -0.336 | 0.0922 | 0.78 | -7.79% (inactive) | -0.413 (inactive) | -9.5e-06 (inactive) | 0.00436 (inactive) | inactive | 16.2% (inactive)
CCCOc1cccc(CN2CCCCC2c2cccnc2)c1 (stereo not drawn) | -33.4% (inactive) | 153% | 0.13 | 0.714 | -0.468 | 5.57% (inactive) | -0.369 (inactive) | 1.8e-06 (inactive) | 0.00674 (inactive) | inactive | -12.9% (inactive)
Clc1ccc2nc(N3CCNCC3)nc(-c3ccccc3)c2c1 | 14.5% (inactive) | 144% | 0.81 | -0.0975 | 1.71 | 7.48% (inactive) | -0.23 (inactive) | -6.4e-06 (inactive) | 0.00627 (inactive) | inactive | 151% (active)
Cc1cc(C)n(C(=O)CNC(=O)c2cccs2)n1 | -109% (inactive) | 182% | 0.591 | -1.67 | -0.663 | 7.48% (inactive) | -0.404 (inactive) | -3.1e-05 (inactive) | 0.00505 (inactive) | inactive | 16.6% (inactive)
